For six molecules, potency estimated from few doses results are on record in publication PMC11062922 (Nature Chemical Biology, 2023).

Read-outs that look alike come from different tables or passages of the source.

What all share (design): species or system human, MV4-11 + K-562 + COLO205 + SK-N-BE2 + OVCAR-8
One assay has as its system CDC42. As to conditions: read-out: apparent Kd, n = 1.
The subject of a further assay is GSK3A. As to conditions: read-out: apparent Kd, compound concentrations: 100 nM and 1000 nM (sheet 'Samples'), n = 1.
In the next assay the test system is GSK3B. The settings on record: read-out: apparent Kd, compound concentrations: 100 nM and 1000 nM (sheet 'Samples'), n = 1.
For a further assay, the system named is CDK16. As to conditions: read-out: apparent Kd, n = 1.
The test system of another assay is CDK17. As to conditions: read-out: apparent Kd, n = 1.
Another assay relates to CLK1. As to conditions: read-out: apparent Kd; compound concentrations: 100 nM and 1000 nM (sheet 'Samples'), CATDS: 0.14144162064954499; n = 1.
The test system of a further assay is CLK4. As to conditions: read-out: apparent Kd; compound concentrations: 100 nM and 1000 nM (sheet 'Samples'), CATDS: 0.121885472090614; n = 1.
In another assay the test system is DYRK1A. The settings on record: read-out: apparent Kd; compound concentrations: 100 nM and 1000 nM (sheet 'Samples'), CATDS: 6.0885213450921502E-2; n = 1.
Another assay concerns ICK. The settings on record: read-out: apparent Kd, n = 1.
Another assay relates to PRKCA. As to conditions: read-out: apparent Kd; compound concentrations: 100 nM and 1000 nM (sheet 'Samples'), CATDS: 6.1825082982023397E-2; n = 1.
A further assay relates to PRKCB. As to conditions: read-out: apparent Kd; compound concentrations: 100 nM and 1000 nM (sheet 'Samples'), CATDS: 5.6210904808559101E-2; n = 1.
For the next assay, the system named is PRKCD. The settings on record: read-out: apparent Kd; compound concentrations: 100 nM and 1000 nM (sheet 'Samples'), CATDS: 6.6135854236704303E-2; n = 1.
For the next assay, the system named is SLK. As to conditions: read-out: apparent Kd, n = 1.
The test system of another assay is PIK3CB. As to conditions: read-out: apparent Kd; compound concentrations:100 nM and 1000 nM (sheet 'Samples'); n = 1.
In the next assay the test system is RAB5C. As to conditions: read-out: apparent Kd; compound concentrations:100 nM and 1000 nM (sheet 'Samples'); n = 1.
For a further assay, the system named is CSNK1A1. As to conditions: read-out: apparent Kd; compound concentrations:100 nM and 1000 nM (sheet 'Samples'); n = 1.
The test system of another assay is CSNK1D. The settings on record: read-out: apparent Kd; compound concentrations:100 nM and 1000 nM (sheet 'Samples'); n = 1.
Another assay concerns CSNK1E. As to conditions: read-out: apparent Kd; compound concentrations:100 nM and 1000 nM (sheet 'Samples'); n = 1.
The next assay has as its system ERBB3. As to conditions: read-out: apparent Kd; compound concentrations:100 nM and 1000 nM (sheet 'Samples'); n = 1.
The next assay relates to MAPK14. As to conditions: read-out: apparent Kd; compound concentrations:100 nM and 1000 nM (sheet 'Samples'); n = 1.
The subject of another assay is MAPKAPK2. As to conditions: read-out: apparent Kd; compound concentrations:100 nM and 1000 nM (sheet 'Samples'); n = 1.
The next assay deals with RAB14. The settings on record: read-out: apparent Kd; compound concentrations:100 nM and 1000 nM (sheet 'Samples'); n = 1.
The test system of another assay is CDK10. The settings on record: read-out: apparent Kd; compound concentrations:100 nM and 1000 nM (sheet 'Samples'); n = 1.
The test system of another assay is CDK1. The settings on record: read-out: apparent Kd; compound concentrations:100 nM and 1000 nM (sheet 'Samples'); n = 1.
The subject of the next assay is CDK2. The settings on record: read-out: apparent Kd; compound concentrations:100 nM and 1000 nM (sheet 'Samples'); n = 1.
The test system of another assay is CDK4. The settings on record: read-out: apparent Kd; compound concentrations:100 nM and 1000 nM (sheet 'Samples'); n = 1.
For the next assay, the system named is CDK5. As to conditions: read-out: apparent Kd; compound concentrations:100 nM and 1000 nM (sheet 'Samples'); n = 1.
For a further assay, the system named is CDK6. The settings on record: read-out: apparent Kd; compound concentrations:100 nM and 1000 nM (sheet 'Samples'); n = 1.
The test system of the next assay is CDK7. As to conditions: read-out: apparent Kd; compound concentrations:100 nM and 1000 nM (sheet 'Samples'); n = 1.
Another assay has as its system CDK9. The settings on record: read-out: apparent Kd; compound concentrations:100 nM and 1000 nM (sheet 'Samples'); n = 1.
[1] abbreviates: compound concentrations:100 nM and 1000 nM (sheet 'Samples').

`Cn1cc(C2=C(c3cccc(N)c3)C(=O)NC2=O)c2ccccc21` [RO0317471-000]: the potency estimated from few doses was 1200 nM in the assay on CDC42 (compound concentrations: 100 nM and 1000 nM (sheet 'Samples'), CATDS: 0.203680819174512); 23.5 nM in the assay with GSK3A (CATDS: 0.53179335167556496); 32.2 nM in the assay with GSK3B (CATDS: 0.45250345973029299).

In the case of `Cl.Cn1cc(C2=C(c3cccc(NCC(O)CO)c3)C(=O)NC2=O)c2cc(Cl)ccc21` (stereo not drawn) [RO3303724-001], the potency estimated from few doses in the assay with CDK16 (compound concentrations: 100 nM and 1000 nM (sheet 'Samples'), CATDS: 8.3420011221061796E-2) was 435 nM; with CDK17 (compound concentrations: 100 nM and 1000 nM (sheet 'Samples'), CATDS: 6.9472696820348595E-2), 789 nM; with CLK1, 89.4 nM; in the assay on CLK4 it was 140 nM; with DYRK1A, 1290 nM; in the assay with GSK3A (CATDS: 0.52335848110550598), 1.59 nM. Further, the potency estimated from few doses in the assay on GSK3B (CATDS: 0.436012050591219) was 2.26 nM; in the assay with ICK (compound concentrations: 100 nM and 1000 nM (sheet 'Samples'), CATDS: 7.1463639855973302E-2), 716 nM; in the assay with PRKCA, 1210 nM; in the assay on PRKCB, 1830 nM; in the assay with PRKCD, 939 nM; in the assay on SLK (compound concentrations: 100 nM and 1000 nM (sheet 'Samples'), CATDS: 5.3656939950023998E-2) it was 2310 nM.

`O=c1cc(N2CCOCC2)nc2n(Cc3cccc(C(F)(F)F)c3)ccn12` [GSK2297543A]: the potency estimated from few doses in the assay with CDC42 (setting [1]) was 1400 nM; in the assay on PIK3CB, 274 nM; in the assay with RAB5C, 976 nM.

`NC(=O)c1ccc(Oc2nccc(-c3c(-c4ccc(F)cc4)ncn3C3CCNCC3)n2)cc1` [SB-242718]: the potency estimated from few doses with CDC42 (setting [1]) was 922 nM; in the assay on CSNK1A1, 2320 nM; in the assay on CSNK1D it was 246 nM; with CSNK1E, 642 nM; in the assay on ERBB3, 1430 nM; in the assay with MAPK14 it was 476 nM. For the same molecule, the potency estimated from few doses with MAPKAPK2 was 18.3 nM; in the assay with RAB14 it was 1380 nM.

For the molecule `COc1ccc(F)cc1C(=O)c1cnc(NC2CCN(S(C)(=O)=O)CC2)nc1N` [RO4517872-000], the potency estimated from few doses is 915 nM with CDK10; 74.1 nM in the assay on CDK16 (setting [1]); 75.1 nM in the assay with CDK17 (setting [1]); 402 nM with CDK1; 62.7 nM with CDK2; 1200 nM in the assay with CDK4. For the same molecule, the potency estimated from few doses was 221 nM in the assay on CDK5; 1680 nM with CDK6; 1460 nM in the assay on CDK7; 246 nM with CDK9; 347 nM in the assay with ICK (setting [1]); 1280 nM in the assay with SLK (setting [1]).

Regarding `CC(=O)Nc1cccc(C#Cc2cncnc2Nc2ccc(OCc3cccc(F)c3)c(Cl)c2)c1` [GW703087X], the potency estimated from few doses in the assay on CDK10 is 1540 nM.
